Activity calls are given as the source filed them. Unless noted, how the calls were made is not given here.
Key:
[1] = tested on: XIP peptide (Xip251-270) binding; test: small-molecule binders of XIP peptide, primary screen, biochemical, small-molecule microarray, fluorescence 635/667 nm, 0.1 µg/mL protein (AID 1182); conditions: fluorescent protein binding, 635 nm, higher = more signal, called active from +8 up or from −8 down
[2] = tested on: XIP peptide (Xip251-270); test: small-molecule binders of XIP peptide, primary screen, biochemical, small-molecule microarray, fluorescence 635/667 nm, 0.5 µg/mL protein (AID 1183); conditions: small-molecule microarray binding, fluorescence 635 nm; higher = more signal
[3] = Plasmodium falciparum growth inhibition, primary screen, strain 3D7, DAPI fluorescence, 100 nL (AID 1184);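 further: parasites grown inside human red blood cells in medium with human serum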; conditions: P. falciparum 3D7 growth, 3 d, higher = more signal
[4] = molecular target: Homeobox protein Hox-A13 (Mus musculus) (UniProt Q62424); test: inhibitors of HoxA13-DNA binding, primary screen, biochemical, fluorescence polarization, labeled oligonucleotide (AID 1185); conditions: 15 min, higher = more signal, called active from +8 up or from −8 down
[5] = inhibitors of hydroxyurea-induced Chk1 phosphorylation, primary screen, imaging, HeLa, phospho-Chk1 antibody, percent positive cells (AID 1186); conditions: hydroxyurea-induced phospho-Chk1 immunofluorescence imaging, higher = more signal
[6] = inhibitors of hydroxyurea-induced Chk1 phosphorylation, primary screen, imaging, HeLa, phospho-Chk1 nuclear intensity (AID 1187); conditions: hydroxyurea-induced phospho-Chk1 immunofluorescence imaging, higher = more signal

Sequence of Homeobox protein Hox-A13 (Mus musculus) (Q62424 whole entry, looked up): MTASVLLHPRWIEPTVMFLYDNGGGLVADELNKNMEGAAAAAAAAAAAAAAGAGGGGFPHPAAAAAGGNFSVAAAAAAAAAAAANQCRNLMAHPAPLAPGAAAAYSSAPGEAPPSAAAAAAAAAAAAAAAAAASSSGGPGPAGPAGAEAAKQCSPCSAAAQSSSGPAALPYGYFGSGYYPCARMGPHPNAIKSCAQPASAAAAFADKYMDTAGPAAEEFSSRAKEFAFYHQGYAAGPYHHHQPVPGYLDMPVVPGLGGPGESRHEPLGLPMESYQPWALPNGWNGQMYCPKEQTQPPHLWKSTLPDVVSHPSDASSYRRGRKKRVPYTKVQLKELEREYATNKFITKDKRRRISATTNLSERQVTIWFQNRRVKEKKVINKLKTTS

SMILES | composite z-score [1] | composite z-score [2] | z-score [3] | z-score [4] | z-score [5] | z-score [6]
CN1C(=O)C2C=CC(C(O)C3CCCCC3)N(N(c3ccccc3)c3ccccc3)C2C1=O (centres undefined) | -0.119 (inactive) | 0.63 | 0.721 | -4.01 (inactive) | 0.74 (inactive) | -0.024 (inactive)
O=C(NCc1ccccc1)[C@]1(Cc2ccccc2)N=C(c2ccc(OCCCO)cc2)O[C@@H]1c1ccccc1 | 0.0268 (inactive) | 0.117 | -2.18 | -2.75 (inactive) | -0.875 (inactive) | -1.17 (inactive)
C[N+](C)(C)CCCCNC(=O)[C@H]1C[C@H]2C(=O)NCC(=O)N2[C@H]1c1ccc(O)cc1 | 0.696 (inactive) | 0.922 | 0.258 | -0.735 (inactive) | -1.02 (inactive) | -0.701 (inactive)
CCCN1C(=O)[C@@H]2Cc3c([nH]c4ccccc34)[C@@H](c3cccc(O)c3)N2C1=O | -0.227 (inactive) | 0.181 | 1.39 | -0.802 (inactive) | -0.0463 (inactive) | -0.202 (inactive)
CN(C)C(=O)[C@@]1(CCC(=O)OC(C)(C)C)COC(c2ccc(OCCCO)cc2)=N1 | 0.9 (inactive) | 0.846 | 0.388 | -3.81 (inactive) | -0.0526 (inactive) | 0.337 (inactive)
OCCCC1=CC(c2cccs2)N(Cc2cccc(OC(F)(F)F)c2)CC1 (centres undefined) | -0.512 (inactive) | 0.754 | -0.717 | -2.9 (inactive) | 0.439 (inactive) | 0.513 (inactive)
CO[C@H]1O[C@H](CO)[C@@H](OC(=O)Nc2cccc(F)c2)[C@H](OC(=O)Nc2ccc3c(c2)OCO3)[C@H]1OC(=O)Nc1ccc2c(c1)OCO2 | 1.87 (inactive) | 0.813 | -1.34 | -7.92 (inactive) | -0.178 (inactive) | 0.0427 (inactive)
Cc1ccc(S[C@]2(C(=O)NCc3ccccc3)CC(=O)N(C3Cc4ccccc4C3)[C@@H]2c2ccc(CO)cc2I)cc1 | 1.77 (inactive) | 0.23 | 0.237 | -1.78 (inactive) | -0.424 (inactive) | -0.164 (inactive)
O=C1C[C@@](C(=O)NCc2ccccc2)(c2ccc([N+](=O)[O-])cc2)[C@@H](c2ccc(CO)cc2I)N1C1CCCCC1 | 0.193 (inactive) | 0.676 | -1.45 | -3.45 (inactive) | 0.173 (inactive) | 0.408 (inactive)
COc1ccc([Si](C)(C)[C@@H]2[C@@H](CC(=O)N(CCO)Cc3ccccc3)O[C@]3(C(=O)N(C)c4c(Br)cc(C)cc43)[C@H]2C)cc1 | 0.48 (inactive) | 0.373 | -1.48 | -6.47 (inactive) | -0.743 (inactive) | -1.69 (inactive)
CCN(CC)c1ccc(N2CC=CC34O[C@@H]5/C=C\CCCOC(=O)C5[C@H]3C(=O)N(CCCCCCO)[C@@H]4C2=O)cc1 (some centres undefined) | 1.51 (inactive) | 0.897 | -0.789 | -5.09 (inactive) | -0.0771 (inactive) | 1.02 (inactive)
CCCC=C(CCC)[C@@H](NS(=O)(=O)c1ccccc1)c1ccc(C(F)(F)F)cc1 | -0.363 (inactive) | 0.528 | 0.118 | -1.19 (inactive) | -0.147 (inactive) | -0.423 (inactive)
Cc1ccccc1C(O)C1C=CC2C(=O)N(Cc3ccccc3)C(=O)C2N1n1cnnc1 (centres undefined) | 0.598 (inactive) | 0.58 | -0.318 | -3.23 (inactive) | 0.135 (inactive) | -0.544 (inactive)
CC(C)C[C@@H]1NC(=O)[C@@]23C(=O)N[C@@H](Cc4ccccc4)C2[C@H](C)[C@@]2(C)O[C@H]2C3/C=C/C/C=C\CNC(=O)[C@@H]2CCCN2C1=O (some centres undefined) | -0.0982 (inactive) | -0.791 | 0.817 | -6.29 (inactive) | -0.118 (inactive) | 0.275 (inactive)
CCCc1cc2c(n1Cc1ccc(OC)cc1)C(C)C1CN(C(=O)c3ccccc3)C(C)(C(=O)OC)C21 (centres undefined) | -0.0607 (inactive) | 0.174 | -1.42 | -3.45 (inactive) | 0.5 (inactive) | 0.396 (inactive)
Cc1ccc(F)cc1S(=O)(=O)N[C@@H]1CCN(C(=O)c2ccc(OC(C)C)cc2)C1 | 0.615 (inactive) | 0.805 | -1.21 | -5.21 (inactive) | 0.0079 (inactive) | -0.303 (inactive)
CN1C(=O)C2C=CC(C(O)c3cccc4ccccc34)N(NC(=O)OC(C)(C)C)C2C1=O (centres undefined) | 0.704 (inactive) | 0.586 | 0.99 | -3.88 (inactive) | 0.326 (inactive) | -0.397 (inactive)

SMILES | composite z-score [1] | composite z-score [2] | z-score [3] | z-score [4] | z-score [5] | z-score [6]
COc1ccc(C(=O)Nc2ccc(CN3C(=O)[C@]4(O[C@H](CCn5cc([C@H](O)c6ccccc6)nn5)[C@@H]([Si](C)(C)c5ccc(OC)cc5)[C@@H]4C)c4ccccc43)cc2)cc1 | -0.211 (inactive) | -0.0268 | -2.7 | 0.564 (inactive) | 0.107 (inactive) | 0.168 (inactive)
O=C1NC(=O)C2C1C=CC(C(O)CCc1ccccc1)N2Nc1ccccn1 (centres undefined) | 0.415 (inactive) | 0.932 | 0.581 | -0.354 (inactive) | -0.181 (inactive) | -0.426 (inactive)
CC1(C)[C@@H]2CC(C(O)C3C=CC4C(=O)N(c5ccccc5)C(=O)C4N3Nc3ccccc3F)=C[C@@H]1C2 (some centres undefined) | 0.572 (inactive) | 0.458 | -0.59 | -2.4 (inactive) | 0.498 (inactive) | 0.749 (inactive)
CN(C)CCCN1C(=O)[C@@]2(Cc3ccccc31)c1ccccc1C(=O)N(Cc1ccccc1)[C@H]2c1ccc(CO)cc1 | 0.0022 (inactive) | 0.324 | -1.47 | 1.06 (inactive) | -0.384 (inactive) | -0.682 (inactive)
COC(=O)c1ccc(OC)c(/C=C\CC(CCc2ccccc2)OC(=O)c2ccncc2)c1 (centres undefined) | -0.661 (inactive) | -0.329 | -0.687 | -2.52 (inactive) | 0.0946 (inactive) | 0.459 (inactive)
CCCC=C(CCC)[C@@H](NS(=O)(=O)CC)c1ccccc1 | -0.255 (inactive) | 0.52 | -0.977 | -0.298 (inactive) | 0.304 (inactive) | 0.408 (inactive)
COC(=O)[C@@]1(Cc2ccccc2N=[N+]=[N-])N=C(c2ccc(OCCCO)cc2)O[C@H]1c1ccccc1 | 0.37 (inactive) | 0.601 | -1.85 | -3.98 (inactive) | 0.069 (inactive) | -0.447 (inactive)
C=CCN1C(=O)[C@@]2(O[C@@H](CCn3cc([C@H](O)c4ccccc4)nn3)[C@H]([Si](C)(C)c3ccc(OC)cc3)[C@H]2C)c2cc(NC(=O)c3ccc(OC)cc3)ccc21 | 0.593 (inactive) | 0.189 | -2.7 | -4.41 (inactive) | 0.24 (inactive) | -0.338 (inactive)
[N-]=[N+]=Nc1ccccc1C[C@]1(C(=O)NCCN2CCOCC2)N=C(c2ccc(OCCCO)cc2)O[C@H]1c1ccccc1N=[N+]=[N-] | 1.24 (inactive) | 0.682 | -2.21 | -3.22 (inactive) | -1.3 (inactive) | -2.17 (inactive)
COCCCNC(=O)[C@@]1(C)c2ccccc2C(=O)N(c2ccc(C)cn2)[C@H]1c1ccc(CO)cc1 | -0.625 (inactive) | 0.892 | 0.563 | -1.9 (inactive) | 0.228 (inactive) | 0.554 (inactive)
COCCOC(=O)N1C(=O)[C@@]2(c3cc(C#CCCO)ccc31)[C@H](c1ccc(OCCO)cc1)N1[C@H](c3ccccc3)[C@H](c3ccccc3)OC(=O)[C@H]1[C@@H]2C(=O)N1CCc2cc(OC)c(OC)cc2C1 | 0.311 (inactive) | 0.736 | -1.87 | 2.71 (inactive) | -0.209 (inactive) | 0.0256 (inactive)
COC(=O)C(CC#Cc1ccc2c(c1)[C@]1(C(=O)N2)[C@H](c2ccc(O)cc2)N2[C@H](c3ccccc3)[C@H](c3ccccc3)OC(=O)[C@H]2[C@@H]1C(N)=O)C(=O)OC | -0.609 (inactive) | -2.27 | 0.38 | 0.452 (inactive) | -0.174 (inactive) | -0.279 (inactive)
C=CC[C@@]1(C(=O)NCCN2CCOCC2)N=C(c2ccc(OCCCO)cc2)O[C@@H]1c1ccccc1 | 0.202 (inactive) | 0.638 | -0.825 | -6.6 (inactive) | 0.426 (inactive) | 0.0737 (inactive)
CO[C@H]1O[C@H](CO)[C@@H](OC(=O)Nc2ccc(C(F)(F)F)cc2)[C@H](OC(=O)Nc2ccccc2)[C@H]1OC(=O)Nc1ccccc1 | 1.91 (inactive) | 0.911 | -2.56 | -5.12 (inactive) | -0.628 (inactive) | -0.699 (inactive)
COCCOC(=O)N1C(=O)[C@@]2(c3cc(C#CCNC(N)=O)ccc31)[C@H](C(=O)N1CCCCCCC1)[C@H]1C(=O)O[C@H](c3ccccc3)[C@H](c3ccccc3)N1[C@@H]2c1ccc(OCCO)cc1 | 0.0447 (inactive) | 0.28 | -1.77 | -15.8 (active) | -0.0977 (inactive) | -0.64 (inactive)
Cc1ccc(S[C@]2(C(=O)O)CC(=O)N(Cc3ccccc3C(F)(F)F)[C@@H]2c2ccc(CO)cc2)cc1 | -0.161 (inactive) | -0.174 | 0.212 | -3.21 (inactive) | -0.511 (inactive) | -0.53 (inactive)
O=C(C=C(CC(O)c1cccc(Cl)c1)OCCF)OCCF (centres undefined) | 0.0562 (inactive) | -1.21 | 0.186 | -1.34 (inactive) | -0.608 (inactive) | -0.48 (inactive)

Source: PubChem BioAssay
